# Where “and” joins values, the source holds several entries; their conditions need not be identical. Equal entries are not always repeated. This is part of a sample that, as a whole, favours compounds with a hit. Of some 83,000 tested, about 20% had one in any assay.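 In brief: 96-well plates, 48 h treatment, single concentration, percent growth endpoint.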 A number with no mark means an inactive call. Calls of active or inactive are those of the source. Where a SMILES comes first, the peptide text is derived from it. [ ]: non-standard residue; d: D form. ξ: configuration not given here. ξV = CC(C)C(N)C(=O)O
# System: OVCAR-8 ovarian
# Assay: NCI-60 one-dose screen, 48 h (100 = growth as untreated, 0 = no growth, -100 = all killed)
# Conditions: 0.0025 µM
# Experimental: Growth inhibition of the OVCAR-8 human tumor cell line is measured as a screen for anti-cancer activity. Cells are grown in 96 well plates and exposed to the test compound for 48 hours. Compounds are tested at a single concentration, which is 10^-5 M for most compounds. The reported endpoint is percent growth (GI% or GIPRCNT), where numbers from 0 - 100% represent growth inhibition, and numbers from -100% - 0 represent cell death. For example, a value of 40 represents 60% growth inhibition. A value of 0 means no net growth occurred over the course of the experiment. A value of -40 indicates 40% of cells at the beginning of the experiment died by the end of the experiment. A value of -100 means all cells are dead at the end of the experiment.
# NCI-60 Human Tumor Cell Lines Screen was performed using the standard one-dose NCI protocol, which is described in more detail at https://dtp.cancer.gov/discovery_development/nci-60/default.htm.
# Compounds with GIPRCNT values below 10 were considered active. Activity score was based on GIPRCNT using the following formula: […]
# Score is 0 for GIPRCNT values of 100 or above, 50 for GIPRCNT values of 0, and 100 for GIPRCNT values of -100.
row,SMILES,growth
1,COc1cccc2c1C(=O)c1c(O)c3c(c(O)c1C2=O)C[C@@](O)(C(=O)CO)C[C@@H]3OC1CC(N)C(O)C(C)O1 (stereo not given in full),99.5%

# Same assay, conditions: 1 µM
row,SMILES,growth
1,COc1cccc2c1C(=O)c1c(O)c3c(c(O)c1C2=O)C[C@@](O)(C(=O)CO)C[C@@H]3OC1CC(N)C(O)C(C)O1 (stereo not given in full),36.6%

# Same assay, conditions: 2.5 µM
row,SMILES,growth
1,COc1cccc2c1C(=O)c1c(O)c3c(c(O)c1C2=O)C[C@@](O)(C(=O)CO)C[C@@H]3OC1CC(N)C(O)C(C)O1 (stereo not given in full),45%

# Same assay, conditions: 10 µM
row,SMILES,growth
1,Cc1nc(N=C(N)N)nc2ccc3ccccc3c12,-6.19% (active)
2,Cc1cc(NS(=O)(=O)c2ccc(N=Nc3cc(N=Nc4ccc(S(=O)(=O)Nc5cc(C)nc(C)n5)cc4)c4c(NC(=O)C(Cl)Cl)cccc4c3OC(=O)C(Cl)Cl)cc2)nc(C)n1 (tested in a mixture with another compound),94.8% and 91.7%
3,COc1c(O)cc2oc3cc(O)c(CC=C(C)C)c(O)c3c(=O)c2c1CC=C(C)C,54.7%
4,CC(=O)OCC(OC(C)=O)C(OC(C)=O)C(OC(C)=O)C(OC(C)=O)C(/C=N/Nc1ccccc1)=N/Nc1ccccc1 (stereo not given),63.8%
5,CN1CCN(CCCN2c3ccccc3Sc3ccc(C(F)(F)F)cc32)CC1,78.2%
6,CC1=CC(C)=Nc2ccc(Cl)cc2N1,102%
7,COc1ccc(CC(=O)c2ccc(O)cc2O)cc1,92.8%
8,Nc1nc(=S)c2ncn(C3OC(CO)C(O)C3O)c2[nH]1 (stereo not given),100% and 13.1%
9,O=C(/C=C/c1ccccn1)c1ccccc1,28.9%
10,Cc1cc(O)c(C(C)C)cc1Cl,104%
11,CCC(C)(C)c1cc(O)c(C(C)(C)CC)cc1O,65.9%
12,Oc1ccc(N=Nc2ccccn2)c(O)c1,18.5%
13,OC(CN1CCCC2CCCCC21)c1cc2ccccc2c2ccccc12 (stereo not given),51.6%
14,O=c1ccn(C2CC(O)C(COC(c3ccccc3)(c3ccccc3)c3ccccc3)O2)c(=O)[nH]1 (stereo not given),80.7%
15,O=C(O)COc1ccc(OCC(=O)O)cc1,13%
16,NC(=O)SCC(=O)NNc1ccccc1,93.8%
17,NNc1ccc2ccccc2c1,97.8% and 96.2%
18,O=C1C=CC(=CC=C2C=CN(CCCCCCCCCCCO)C=C2)C=C1,22.7%

row,SMILES,growth
1,NNc1c2ccccc2nc2ccccc12,57.2%
2,OCC(O)C(O)C(O)C(/C=N/Nc1ccccc1)=N/Nc1ccccc1 (stereo not given),92.6%
3,CC[N+](CC)=c1ccc2nc3c(cc(N)c4ccccc43)oc-2c1,-28.4% (active)
4,CCCCCCCCCCCC[N+](C)(C)Cc1ccccc1,11.9%
5,O=C(C(=Cc1ccccc1)C(=O)c1ccccc1)c1ccccc1,47.8% and 87%
6,CN(C)C(=S)SC(=S)N(C)C,107% and 96.6%
7,CC(C)(C)CC(C)(C)c1ccc(OCCO)cc1,108%
8,O=C(/C=C/c1cccnc1)c1ccccc1,83.8%
9,COC(=O)C1=COC(C)C2C[n+]3ccc4c([nH]c5ccccc54)c3CC12 (stereo not given),107% and 89.8%
10,OCC1OC(n2cnc3c(=S)nc[nH]c32)C(O)C1O (stereo not given),47.3%
11,CCCC1CCC(=C2C(=O)CCC2=O)O1 (stereo not given),112%
12,CC(C)C(NC(=O)CN)C(=O)O (stereo not given) (H-Gly-[ξV]-OH),101% and 110%
13,O=C(Nc1ccc(C(=O)O)c(O)c1)c1ccccc1,97.7% and 99.8%
14,O=[N+]([O-])C1=C(c2ccccc2)SC=C(c2ccccc2)S1,71.4%
15,O=C1C=C(O)c2ccccc2C1=O.[Ag],95.4%
16,Clc1ccc(/C=C/c2ccccn2)c(Cl)c1,101%
17,NC1=C(Cl)C(=O)c2ccccc2C1=O,74.4%
18,CC(=O)Nc1cc(C)ccc1C,104%

# Same assay, conditions: 100 µM
row,SMILES,growth
1,O=c1ccn(C2CC(O)C(COC(c3ccccc3)(c3ccccc3)c3ccccc3)O2)c(=O)[nH]1 (stereo not given),44.9%

# — PubChem BioAssay (NCI)
